Experimental data reported in the supplement of paper PMC10849652.
Of roughly 8,800 targets only a part is listed; those with a hit were picked by preference. About 0.5% of all pairs of compound and target were hits.

compound: C1COCCN1CCN2C3=CC=CC=C3N=C2NC(=O)C4=CC(=CC=C4)[N+](=O)[O-] [IRAK-1-4 Inhibitor I]; experiment: log2 fold change, soluble protein after heating vs DMSO (PISA); higher = thermal stabilisation; K562 lysate, 10 uM; active = over 0.2 and 3.5 SD of the protein, either way, in both replicates (recomputed)
How it was run: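 Soluble protein was defined as the supernatant remaining after 21,000xg for 90 min, following pooling of heated aliquots and adjustment to 0.5% NP-40 at 4°C. Before that, crude K562 extract at 1 mg/mL protein in PBS pH 7.4 with 1 mM MgCl2 was treated with 10 μM compound for 30 min and heated for 3 min across 48°C-58°C. Quantification used TMTpro 16plex LC-MS/MS with channel sums equalised, and values are log-two fold changes in thermal stability relative to solvent controls from duplicates.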

UniProt P48729, sequence (P48729 whole entry, looked up): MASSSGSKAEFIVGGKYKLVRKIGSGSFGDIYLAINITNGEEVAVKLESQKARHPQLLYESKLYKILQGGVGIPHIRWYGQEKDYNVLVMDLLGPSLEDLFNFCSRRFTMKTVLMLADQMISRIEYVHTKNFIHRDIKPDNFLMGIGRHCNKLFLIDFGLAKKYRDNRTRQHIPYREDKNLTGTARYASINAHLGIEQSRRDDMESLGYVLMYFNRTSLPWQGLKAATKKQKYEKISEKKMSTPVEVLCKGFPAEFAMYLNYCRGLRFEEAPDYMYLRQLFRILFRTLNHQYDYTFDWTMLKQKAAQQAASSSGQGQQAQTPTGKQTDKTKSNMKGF
UniProt Q6UX07, sequence (Q6UX07 whole entry, looked up): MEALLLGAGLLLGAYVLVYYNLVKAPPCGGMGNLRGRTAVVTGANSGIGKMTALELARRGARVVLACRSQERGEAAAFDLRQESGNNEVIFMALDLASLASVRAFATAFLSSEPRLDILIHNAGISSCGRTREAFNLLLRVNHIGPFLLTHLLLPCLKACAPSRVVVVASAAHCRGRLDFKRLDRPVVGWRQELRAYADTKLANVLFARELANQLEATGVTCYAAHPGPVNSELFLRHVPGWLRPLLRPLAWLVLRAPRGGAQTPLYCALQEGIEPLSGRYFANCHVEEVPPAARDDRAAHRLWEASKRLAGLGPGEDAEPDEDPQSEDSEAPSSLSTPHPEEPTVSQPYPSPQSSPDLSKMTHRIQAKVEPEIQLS
UniProt P12111, sequence (P12111 whole entry, looked up): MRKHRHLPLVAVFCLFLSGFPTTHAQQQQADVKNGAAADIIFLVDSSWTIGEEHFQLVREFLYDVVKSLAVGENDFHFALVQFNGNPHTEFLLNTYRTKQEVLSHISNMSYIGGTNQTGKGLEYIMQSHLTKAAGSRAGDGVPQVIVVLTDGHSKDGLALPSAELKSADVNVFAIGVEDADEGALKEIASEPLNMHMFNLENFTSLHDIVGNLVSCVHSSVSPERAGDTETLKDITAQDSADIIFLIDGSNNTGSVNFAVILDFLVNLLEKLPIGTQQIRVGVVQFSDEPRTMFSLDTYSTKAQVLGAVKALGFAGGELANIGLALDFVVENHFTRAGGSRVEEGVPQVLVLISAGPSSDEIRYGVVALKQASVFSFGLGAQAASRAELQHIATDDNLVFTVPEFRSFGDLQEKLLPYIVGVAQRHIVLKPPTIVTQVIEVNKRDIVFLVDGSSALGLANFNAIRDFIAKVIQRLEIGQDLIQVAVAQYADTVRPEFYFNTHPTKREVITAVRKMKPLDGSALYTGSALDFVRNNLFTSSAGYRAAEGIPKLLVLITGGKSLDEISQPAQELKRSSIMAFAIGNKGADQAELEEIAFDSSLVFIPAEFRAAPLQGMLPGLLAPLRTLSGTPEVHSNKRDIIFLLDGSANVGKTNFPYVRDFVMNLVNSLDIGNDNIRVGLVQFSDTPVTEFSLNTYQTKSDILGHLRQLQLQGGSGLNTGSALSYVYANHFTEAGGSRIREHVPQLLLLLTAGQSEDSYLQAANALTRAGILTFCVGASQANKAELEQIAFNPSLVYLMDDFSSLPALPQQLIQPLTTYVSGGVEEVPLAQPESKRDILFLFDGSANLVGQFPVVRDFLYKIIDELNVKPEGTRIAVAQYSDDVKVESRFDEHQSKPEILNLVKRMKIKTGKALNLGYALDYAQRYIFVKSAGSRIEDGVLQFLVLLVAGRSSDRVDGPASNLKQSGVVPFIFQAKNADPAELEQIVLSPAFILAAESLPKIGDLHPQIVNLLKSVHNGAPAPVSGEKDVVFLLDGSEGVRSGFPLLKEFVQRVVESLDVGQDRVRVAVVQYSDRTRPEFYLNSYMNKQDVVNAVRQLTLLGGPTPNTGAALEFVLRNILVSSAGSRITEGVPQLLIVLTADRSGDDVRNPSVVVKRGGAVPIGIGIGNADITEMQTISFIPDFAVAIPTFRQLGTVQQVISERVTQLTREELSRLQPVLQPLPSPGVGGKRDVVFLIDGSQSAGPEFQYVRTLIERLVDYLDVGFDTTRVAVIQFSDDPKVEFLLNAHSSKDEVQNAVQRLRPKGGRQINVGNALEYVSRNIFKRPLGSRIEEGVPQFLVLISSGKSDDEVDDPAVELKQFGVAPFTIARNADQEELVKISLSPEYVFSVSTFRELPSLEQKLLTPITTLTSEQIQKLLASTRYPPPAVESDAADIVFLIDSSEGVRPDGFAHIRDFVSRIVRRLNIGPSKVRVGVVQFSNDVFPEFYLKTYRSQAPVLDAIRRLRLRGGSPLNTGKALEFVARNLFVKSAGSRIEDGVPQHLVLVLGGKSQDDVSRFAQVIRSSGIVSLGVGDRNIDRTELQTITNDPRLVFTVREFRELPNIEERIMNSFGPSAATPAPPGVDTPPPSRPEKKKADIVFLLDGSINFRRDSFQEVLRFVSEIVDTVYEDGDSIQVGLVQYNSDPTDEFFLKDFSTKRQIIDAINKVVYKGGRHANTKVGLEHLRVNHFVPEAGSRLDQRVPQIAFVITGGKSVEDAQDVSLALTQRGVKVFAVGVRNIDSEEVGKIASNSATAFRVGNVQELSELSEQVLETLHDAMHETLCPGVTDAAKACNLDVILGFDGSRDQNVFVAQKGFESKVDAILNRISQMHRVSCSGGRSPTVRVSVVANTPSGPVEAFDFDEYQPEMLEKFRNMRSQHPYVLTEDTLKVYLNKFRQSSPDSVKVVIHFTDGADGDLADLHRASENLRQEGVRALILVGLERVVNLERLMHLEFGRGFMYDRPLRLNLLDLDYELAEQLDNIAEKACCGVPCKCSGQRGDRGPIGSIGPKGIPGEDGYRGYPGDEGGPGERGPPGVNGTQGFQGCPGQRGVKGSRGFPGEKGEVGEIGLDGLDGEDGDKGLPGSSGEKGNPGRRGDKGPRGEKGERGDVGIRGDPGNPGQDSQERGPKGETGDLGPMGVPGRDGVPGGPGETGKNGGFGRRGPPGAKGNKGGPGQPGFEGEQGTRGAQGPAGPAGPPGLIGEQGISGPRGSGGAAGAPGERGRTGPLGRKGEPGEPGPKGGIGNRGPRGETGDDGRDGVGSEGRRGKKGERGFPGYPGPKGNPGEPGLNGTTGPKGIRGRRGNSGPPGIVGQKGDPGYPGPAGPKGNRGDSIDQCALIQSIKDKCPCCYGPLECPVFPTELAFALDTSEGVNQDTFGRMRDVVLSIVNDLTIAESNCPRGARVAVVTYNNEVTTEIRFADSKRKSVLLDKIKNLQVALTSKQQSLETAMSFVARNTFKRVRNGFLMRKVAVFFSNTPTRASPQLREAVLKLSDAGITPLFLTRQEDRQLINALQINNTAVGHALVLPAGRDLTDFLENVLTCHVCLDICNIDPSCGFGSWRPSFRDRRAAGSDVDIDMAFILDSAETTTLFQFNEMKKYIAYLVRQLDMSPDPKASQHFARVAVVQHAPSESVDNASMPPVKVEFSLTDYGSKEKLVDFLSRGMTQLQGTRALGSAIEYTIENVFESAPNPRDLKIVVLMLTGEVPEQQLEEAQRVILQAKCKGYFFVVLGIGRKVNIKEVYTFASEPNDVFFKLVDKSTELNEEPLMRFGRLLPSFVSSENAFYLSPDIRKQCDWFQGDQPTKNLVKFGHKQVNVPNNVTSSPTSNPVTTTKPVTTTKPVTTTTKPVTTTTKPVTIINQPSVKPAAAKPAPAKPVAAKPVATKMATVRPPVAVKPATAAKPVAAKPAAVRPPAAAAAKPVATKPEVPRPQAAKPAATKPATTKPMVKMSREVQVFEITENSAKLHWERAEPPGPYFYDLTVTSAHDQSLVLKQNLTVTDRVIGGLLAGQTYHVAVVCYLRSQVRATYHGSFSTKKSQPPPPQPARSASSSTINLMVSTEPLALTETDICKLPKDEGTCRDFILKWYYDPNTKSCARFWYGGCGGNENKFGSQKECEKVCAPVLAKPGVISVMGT
UniProt Q9NYP3, sequence (Q9NYP3 whole entry, looked up): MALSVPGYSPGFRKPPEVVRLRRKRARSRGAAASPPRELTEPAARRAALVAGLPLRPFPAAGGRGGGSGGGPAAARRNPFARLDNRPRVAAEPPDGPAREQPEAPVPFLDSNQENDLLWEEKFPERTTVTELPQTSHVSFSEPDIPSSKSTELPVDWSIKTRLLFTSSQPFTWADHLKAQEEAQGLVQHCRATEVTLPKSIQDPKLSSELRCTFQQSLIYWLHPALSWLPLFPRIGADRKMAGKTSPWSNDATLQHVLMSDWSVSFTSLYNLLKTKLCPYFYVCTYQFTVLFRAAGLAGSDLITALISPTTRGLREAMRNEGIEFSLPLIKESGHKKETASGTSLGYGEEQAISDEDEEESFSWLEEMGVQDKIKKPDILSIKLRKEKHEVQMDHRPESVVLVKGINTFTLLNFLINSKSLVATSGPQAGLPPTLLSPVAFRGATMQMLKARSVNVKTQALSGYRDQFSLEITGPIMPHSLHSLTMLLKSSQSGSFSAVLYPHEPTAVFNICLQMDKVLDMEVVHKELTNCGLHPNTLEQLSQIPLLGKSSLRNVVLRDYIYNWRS
UniProt Q9Y600, sequence (Q9Y600 whole entry, looked up): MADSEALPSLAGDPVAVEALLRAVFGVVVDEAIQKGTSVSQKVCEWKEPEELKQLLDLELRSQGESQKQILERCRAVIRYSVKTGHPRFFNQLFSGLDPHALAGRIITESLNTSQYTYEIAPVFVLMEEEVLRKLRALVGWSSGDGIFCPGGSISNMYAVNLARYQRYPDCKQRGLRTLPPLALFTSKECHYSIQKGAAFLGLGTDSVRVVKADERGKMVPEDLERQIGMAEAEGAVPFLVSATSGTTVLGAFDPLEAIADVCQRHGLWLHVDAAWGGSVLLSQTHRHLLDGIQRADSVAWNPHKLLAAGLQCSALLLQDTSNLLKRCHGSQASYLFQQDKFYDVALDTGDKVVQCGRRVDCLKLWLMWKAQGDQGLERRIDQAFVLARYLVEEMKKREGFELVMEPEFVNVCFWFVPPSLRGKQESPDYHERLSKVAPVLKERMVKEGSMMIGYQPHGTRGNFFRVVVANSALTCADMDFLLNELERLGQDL
UniProt Q8WXC6, sequence (Q8WXC6 whole entry, looked up): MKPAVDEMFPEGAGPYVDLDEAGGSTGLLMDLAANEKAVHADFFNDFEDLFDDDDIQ

log2 fold change, inactive:
CSDE1 isoform 3 (UniProt O75534) -0.011
COPS9 (UniProt Q8WXC6) -0.371
CHEK2 (UniProt O96017) -0.031
CHMP4A (UniProt H0YIN6) 0.142
CSNK1D (UniProt P48730) -0.048
DDR1 isoform 5 (UniProt Q08345) 0.097
CSAD isoform 3 (UniProt Q9Y600) -0.02
CLASP2 (UniProt O75122) -0.017
CORO7 (UniProt P57737) 0.091
DHRS13 (UniProt Q6UX07) -0.162
CPLX1 (UniProt O14810) 0.027
COL6A3 (UniProt P12111) -0.071
CRLS1 (UniProt Q9UJA2) -0.021
DAPK1 isoform 3 (UniProt P53355) 0.008
DHX32 (UniProt Q7L7V1) 0.036
CNK3/IPCEF1 isoform 2 (UniProt G9CGD6) 0.105
CLIP1 isoform 2 (UniProt P30622) 0.026
CINP isoform 3 (UniProt Q9BW66) 0.074
CYP4V2 (UniProt Q6ZWL3) 0.074
CLIP1, A0A3B3ITA2 0.121
DNM2 isoform 4 (UniProt P50570) 0.133
DONSON (UniProt Q9NYP3) -0.021
CSNK1A1 isoform 3 (UniProt P48729) 0.088
